Luc counter: Counterscreen for Luciferase (Kinase-Glo TM) Inhibition; Potency, µM (highest dose often 38.3 µM), for inactives: top-dose activity change, negative = inhibition, usual class: inhibitors; Kinase-Glo luciferase, ATP luminescence, 8 min; Luciferin 4-monooxygenase (Photuris pensylvanica), Q27757; actives 0.28% (n = 200,000); AID 1379, 2008; also: nearly all actives have a fitted effect of over 60% in size
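Compound is pinned into ATP-containing buffer (10 uM ATP, imidazole pH 7.2, 7 mM MgCl2). Kinase-Glo luciferase reagent is then added. Light output is recorded following an 8-min room-temperature incubation.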
RORgamma inh: qHTS for inhibitors of ROR gamma transcriptional activity; AID 2551, 2010; actives 5.4% (n = 310,000); Nuclear receptor ROR-gamma (Mus musculus), P51450; Potency, µM (highest dose often 53.6 µM), for the others: top-dose activity change, negative = inhibition, most hits filed as inhibitors; Drosophila S2 Gal4-RORgamma UAS-luciferase reporter, 20 h; also: nearly all actives have a fitted effect of over 60% in size
Target sequence (P51450 whole entry, looked up, the tested form may be a part): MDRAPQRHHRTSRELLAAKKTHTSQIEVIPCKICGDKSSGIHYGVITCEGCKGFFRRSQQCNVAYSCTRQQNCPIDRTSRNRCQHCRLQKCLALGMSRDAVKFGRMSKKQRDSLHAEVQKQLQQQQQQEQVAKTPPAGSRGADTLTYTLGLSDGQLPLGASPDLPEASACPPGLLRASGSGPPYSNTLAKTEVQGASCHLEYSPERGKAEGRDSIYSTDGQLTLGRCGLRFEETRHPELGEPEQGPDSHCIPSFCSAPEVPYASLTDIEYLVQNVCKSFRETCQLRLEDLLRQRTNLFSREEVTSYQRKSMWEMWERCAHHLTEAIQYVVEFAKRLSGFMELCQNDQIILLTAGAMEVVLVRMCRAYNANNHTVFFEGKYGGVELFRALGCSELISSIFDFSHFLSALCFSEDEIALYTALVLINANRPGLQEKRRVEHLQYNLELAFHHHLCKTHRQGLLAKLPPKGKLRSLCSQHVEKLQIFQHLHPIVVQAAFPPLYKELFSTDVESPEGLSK
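A Gal4/UAS one-hybrid system in insect cells: metallothionein-promoter Gal4–ROR gamma fusion plus Photinus luciferase reporter. Copper sulfate 700 uM final, 20 hr ambient incubation, luminescent detection after 10 min with reagent.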
Gal4-VP16 FLuc: VP16 counterscreen qHTS for inhibitors of ROR gamma transcriptional activity | Drosophila S2 Gal4-VP16 UAS-luciferase, luminescence, 20 h | Potency, µM (highest dose often 53.6 µM), for the others: at the highest dose activity, negative = inhibition, hits mostly inhibitors | actives 3.5% (n = 310,000);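 also: Gal4-VP16 expression switched on by copper sulfate through the metallothionein promoter; nearly all actives have a fitted effect of over 50% in size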
Active calls of the source: *; ? = inconclusive; . = no result shown; [ ] = remark or other dose. The list is not random: actives were taken first. Their share in the collection is about 6.4%. Calls follow the shape of the dose curve; as a rule, active = well fitted curve in the direction sought with a large enough effect; inconclusive = small, poorly fitted or top-dose-only effect, or another doubt; inactive = no such curve, though single readings can be large; an effect the other way counts as inactive or inconclusive. % is scaled to controls: 0 for no effect and ±100 for the full control effect; potency is read from the fitted curve at half-maximal effect.

SMILES	Luc counter	RORgamma inh	Gal4-VP16 FLuc
CC(C)(C)NC(=O)C(=O)NNC(=O)c1cccc(Br)c1	0%	?	?
COc1cc(C(=O)Nc2cc(C)ccn2)cc(OC)c1OC	-7%	-32%	9%
Cc1ccc(C2=NN(CCC(=O)NC3CCCC3)C(=O)CC2)cc1	.	-27%	-4%
CCn1c(=S)[nH]c2cc(Cl)ccc21	.	5.6µM*	25µM*
COc1ccc(-c2nnc(SCC(=O)c3cc(C)n(Cc4cccs4)c3C)o2)cc1	0%	-4%	-3%
Cc1ccc(C(=O)NNC(=O)CSc2nnc3c(n2)[nH]c2ccc(C)cc23)cc1	0%	25%	0%
COc1cc(CNCc2ccc(C)cc2)cc(OC)c1OC	.	9%	-8%
CC1Cc2ccccc2N1C(=O)CN1CCC(C(N)=O)CC1 (stereo not drawn)	1%	17%	-16%
O=C(Nc1ccc(F)cc1)c1cccc(N2C(=O)C3C4C=CC(C5CC45)C3C2=O)c1 (stereo not drawn)	.	?	-6%
O=C1/C(=C/c2ccc(O)cc2)CCc2ccc([N+](=O)[O-])cc21	2%	32%	1%
COc1cccc(CC2(CO)CCCN(Cc3ccc(CO)o3)C2)c1 (stereo not drawn)	.	8%	1%
CCCCC1=NN(C(=O)c2ccco2)C(O)(C(F)(F)F)C1 (stereo not drawn)	1%	6.3µM*	18µM*
S=C(NCc1ccc(Cl)cc1)NC1CCN(Cc2ccccc2)CC1	0%	?	?
Cc1cccc(Cc2cnc(N3C(=N)SC(c4ccccc4)C3=O)s2)c1 (stereo not drawn)	-1%	?	1.3µM*
COc1cc(O)c(C(CC(=O)N2CCCC(C)C2)c2cc(OC)c(OC)c(OC)c2)c(OC)c1 (stereo not drawn)	.	-16%	5%
Cc1ccc(CN2CC(C(=O)Nc3ccc(F)c([N+](=O)[O-])c3)CC2=O)cc1 (stereo not drawn)	-4%	41%	7%
Cc1ccc(N2C(=O)C3C(C2=O)C2C=CC3C23CC3)c([N+](=O)[O-])c1 (stereo not drawn)	0%	0%	9%
COC(=O)Cc1ccc(NC(=S)Nc2cccc(C)n2)cc1	1%	4.5µM*	?
CC(/C=C1\SC(=O)N(CCCC(=O)O)C1=O)=C\c1ccccc1	-1%	0.1µM*	0.32µM*
NC1=NC[C@H](Cc2ccccc2)N1CCc1cc(C(F)(F)F)cc(C(F)(F)F)c1	.	2%	0%
COc1ccc(CCNC(=O)CCNC(=O)c2ccco2)cc1OC	.	-2%	3%
COc1ccccc1C1(O)CCN(CCCn2c3ccccc3c3ccccc32)CC1	.	8%	4%
CCOC(=O)C1=C(CS(=O)(=O)c2ccc(F)cc2)NC(=O)NC1c1cc(OC)c(O)c(OC)c1 (stereo not drawn)	.	1%	-1%
CCCCNC(=O)NNc1nc(Cl)cc(C)c1C#N	0%	-26%	14µM*
O=C(NCCCNCCCNC(=O)c1ccccn1)c1ccccn1	-2%	16%	-3%
SMILES	Luc counter	RORgamma inh	Gal4-VP16 FLuc
COc1cc2c(cc1OC)C(C)N(C(=S)NC(=O)c1ccccc1)CC2 (stereo not drawn)	2%	1.3µM*	2.2µM*
CN1CCN(c2ncnc3ccc(-c4cccc(NS(C)(=O)=O)c4)cc23)CC1	.	-15%	-21%
Cc1oc(-c2cccc3ccccc23)nc1CN1CCC[C@H]1CO	0%	7.1µM*	?
C=C1C(=O)OC(CCCCCCCC)C1C(=O)O (stereo not drawn)	.	18%	-28%
CN(Cc1ccccc1)C(=O)CN1C(=O)c2ccccc2S1(=O)=O	.	-3%	-5%
Cn1c(=O)c2c(nc(SCC(=O)c3ccccc3F)n2C)n(C)c1=O	-1%	28%	3%
CCc1nnc(NC(=O)c2nc(S(=O)(=O)Cc3cccc(C)c3)ncc2Cl)s1	.	13µM*	7.9µM*
COc1ccc(/C=C2\SC(=S)N(CCCC(=O)Nc3cc(C)on3)C2=O)cc1OC	.	2µM*	5µM*
O=C(COc1ccc(Br)cc1)NCc1cn2ccccc2n1	.	8%	21%
COc1cc2c(cc1OC)C(c1ccccc1F)NCC2 (stereo not drawn)	.	-21%	-13%
Cc1ccc(CN2CCNC(=O)C2CC(=O)N(C)C2CCOCC2)cc1 (stereo not drawn)	.	?	3%
Cc1[nH]n(-c2ccccc2)c(=O)c1N=O	-12%	7%	-4%
Cn1c(=O)c2c(nc(NCCc3ccccc3)n2Cc2ccc(F)cc2)n(C)c1=O	15%	?	22µM*
